The text below walks through data of PMC5892938, “SARNAclust: Semi-automatic detection of RNA protein binding motifs from immunoprecipitation data”.

In all, about 11,000 sequences were measured (“log2 fold change”: median about 0.00022, highest 2% from about 0.34 on). The list shows a part of the results.

The assay addresses GST-SBP-SLBP (stem-loop binding protein) (Homo sapiens, UniProt Q14493 1-270). Description: targeted RNA Bind-n-Seq; RBNS binding buffer: 25 mM Tris pH 7.5, 150 mM KCl, 3 mM MgCl2, 0.1% Tween, 0.5 mg/mL BSA, 1 mM DTT; 27 nM protein, 750 pM RNA pool; temperature not stated; high values mean tight binding. To be noted: protein: recombinant; tags: N-terminal GST and SBP (pGEX6P1-SBP); structured_RNA. A digest of the protocol:
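Read counts per sequence supply the binding signal, defined as the DEseq fold change on a binary-logarithm scale. These counts came from RNA of a designed, T7-transcribed oligo pool at 750 pM that bound 27 nM of GST-SBP-tagged protein, made in Rosetta(DE3) pLysS E. coli and glutathione-purified, in RBNS binding buffer. The bound RNA was reverse transcribed with a 10-nucleotide barcoded primer, PCR-amplified and sequenced on a MiSeq with 200-cycle paired-end reads, then processed with FLASH and HISAT2 and collapsed by barcode.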
As to “GGUCACGUCUCAAUCAACUCCUAAGAGGGGGGGAAAACCCCUUUGCCCUCACCGUCAACAGCUCGCAGUCAAG”, the binding signal was 0.325 ± 0.438 log2 fold change.

As for “GGUCACGUCUCAAUCAACUCCUCAGAGGGGGGGAAAACCCCUUUACCCUCCACCUCAACAGCUCGCAGUCAAG”, the binding signal stood at 0.326 ± 0.442 log2 fold change.

Regarding “GGUCACGUCUCAAUCAACUCAAUAGAGGGGGGGAAAACCCCUUUACCCUCCAUAUCAACAGCUCGCAGUCAAG”, the binding signal is 0.379 ± 0.407 log2 fold change.

Take “GGUCACGUCUCAAUCAACUCCAUAGAGGGGGGGAAAACCCCUUUACCCUCACACUCAACAGCUCGCAGUCAAG”: the binding signal is 0.698 ± 0.433 log2 fold change.

Take “GGUCACGUCUCAAUCAACUCAAUAGAGGGGGGGAAAACCCCUUUACCCUCCACCUCAACAGCUCGCAGUCAAG”: the binding signal is 0.349 ± 0.417 log2 fold change.

“GGUCACGUCUCAAUCAACUCACAAGAGGGGGGGAAAACCCCUUUACCCUCGAUAUCAACAGCUCGCAGUCAAG”: the binding signal amounted to 0.383 ± 0.425 log2 fold change.

On to “GGUCACGUCUCAAUCAACUCCAUAGAGGGGGGGAAAACCCCUUUACCCUCACAUUCAACAGCUCGCAGUCAAG”, for which the binding signal is 0.32 ± 0.406 log2 fold change.

For “GGUCACGUCUCAAUCAACUCAAUAGAGGGGGGGAAAACCCCUUUACCCUCGAUAUCAACAGCUCGCAGUCAAG”, the binding signal was found to be 0.435 ± 0.406 log2 fold change.

Take “GGUCACGUCUCAAUCAACUCCCCAGAGGGGGGGAAAACCCCUUUACCCUCCAUCUCAACAGCUCGCAGUCAAG”: the binding signal was 0.313 ± 0.439 log2 fold change.

As to “GGUCACGUCUCAAUCAACUCCCCAGAGGGGGGGAAAACCCCUUUACCCUCCAUAUCAACAGCUCGCAGUCAAG”, the binding signal amounted to 0.573 ± 0.413 log2 fold change.

In the case of “GGUCACGUCUCAAUCAACUCUUUAGAGGGGGGGAAAACCCCUUUACCCUCGAUAUCAACAGCUCGCAGUCAAG”, the binding signal stood at 0.336 ± 0.435 log2 fold change.

As for “GGUCACGUCUCAAUCAACUCUCACGAGGGGGGGAAAACCCCUUUACCCUCAACUUCAACAGCUCGCAGUCAAG”, the binding signal is 0.363 ± 0.418 log2 fold change.

Regarding “GGUCACGUCUCAAUCAACUCAAACGAGGGGGGGAAAACCCCUUUACCCUCAACUUCAACAGCUCGCAGUCAAG”, the binding signal amounted to 0.35 ± 0.421 log2 fold change.

In the case of “GGUCACGUCUCAAUCAACUCUUACGAGGGGGGGAAAACCCCUUUACCCUCACACUCAACAGCUCGCAGUCAAG”, the binding signal was 0.321 ± 0.386 log2 fold change.

In the case of “GGUCACGUCUCAAUCAACUCAAACGAGGGGGGGAAAACCCCUUUACCCUCAUUCUCAACAGCUCGCAGUCAAG”, the binding signal came to 0.326 ± 0.393 log2 fold change.

On to “GGUCACGUCUCAAUCAACUCUCACGAGGGGGGGAAAACCCCUUUACCCUCUUACUCAACAGCUCGCAGUCAAG”, for which the binding signal is 0.346 ± 0.439 log2 fold change.

As for “GGUCACGUCUCAAUCAACUCUUACGAGGGGGGGAAAACCCCUUUACCCUCUUCUUCAACAGCUCGCAGUCAAG”, the binding signal is 0.477 ± 0.42 log2 fold change.

For the sequence “GGUCACGUCUCAAUCAACUCUAACGAGGGGGGGAAAACCCCUUUACCCUCAACUUCAACAGCUCGCAGUCAAG”, the binding signal is 0.426 ± 0.419 log2 fold change.

Take “GGUCACGUCUCAAUCAACUCUAACGAGGGGGGGAAAACCCCUUUACCCUCUAUAUCAACAGCUCGCAGUCAAG”: the binding signal stood at 0.308 ± 0.434 log2 fold change.

On to “GGUCACGUCUCAAUCAACUCCUUCGAGGGGGGGAAAACCCCUUUACCCUCUUCAUCAACAGCUCGCAGUCAAG”, for which the binding signal turned out to be 0.429 ± 0.434 log2 fold change.

Regarding “GGUCACGUCUCAAUCAACUCCUUCGAGGGGGGGAAAACCCCUUUACCCUCACCUUCAACAGCUCGCAGUCAAG”, the binding signal was determined as 0.36 ± 0.426 log2 fold change.

For the sequence “GGUCACGUCUCAAUCAACUCAACGGAGGGGGGGAAAACCCCUUUACCCUCAACAUCAACAGCUCGCAGUCAAG”, the binding signal came out at 0.308 ± 0.444 log2 fold change.

As for “GGUCACGUCUCAAUCAACUCCUUCGAGGGGGGGAAAACCCCUUUACCCUCUUAAUCAACAGCUCGCAGUCAAG”, the binding signal turned out to be 0.305 ± 0.422 log2 fold change.

Turning to “GGUCACGUCUCAAUCAACUCCUUCGAGGGGGGGAAAACCCCUUUACCCUCACAAUCAACAGCUCGCAGUCAAG”, the binding signal amounted to 0.304 ± 0.425 log2 fold change.

For the sequence “GGUCACGUCUCAAUCAACUCUUCGGAGGGGGGGAAAACCCCUUUACCCUCAAUCUCAACAGCUCGCAGUCAAG”, the binding signal was determined as 0.453 ± 0.428 log2 fold change.

For the sequence “GGUCACGUCUCAAUCAACUCUUUCGAGGGGGGGAAAACCCCUUUACCCUCAUAAUCAACAGCUCGCAGUCAAG”, the binding signal was determined as 0.336 ± 0.429 log2 fold change.

In the case of “GGUCACGUCUCAAUCAACUCUUUCGAGGGGGGGAAAACCCCUUUACCCUCAUACUCAACAGCUCGCAGUCAAG”, the binding signal was found to be 0.524 ± 0.429 log2 fold change.

As for “GGUCACGUCUCAAUCAACUCAAUCGAGGGGGGGAAAACCCCUUUACCCUCACCUUCAACAGCUCGCAGUCAAG”, the binding signal is 0.499 ± 0.434 log2 fold change.

For “GGUCACGUCUCAAUCAACUCAAUUUCCAGGGAAAGCCCUGGUAUACUCAACAGCUCGCAGUCAAG”, the binding signal is 0.343 ± 0.255 log2 fold change.

For “GGUCACGUCUCAAUCAACUCAACUUCCAGGGAAAACCCUGGUAUACUCAACAGCUCGCAGUCAAG”, the binding signal stood at 0.373 ± 0.293 log2 fold change.

On to “GGUCACGUCUCAAUCAACUCAACUCCCAGGGAAAGCCCUGGUAUACUCAACAGCUCGCAGUCAAG”, for which the binding signal came to 0.301 ± 0.289 log2 fold change.

With “GGUCACGUCUCAAUCAACUCUACUUCCAGGGAAACCCCUGGUAUACUCAACAGCUCGCAGUCAAG”, the binding signal was 0.362 ± 0.285 log2 fold change.

Take “GGUCACGUCUCAAUCAACUCACUAGAGGGGGGGAAAACCCCUUUACCCUCAAUUUCAACAGCUCGCAGUCAAG”: the binding signal is 0.352 ± 0.409 log2 fold change.

With “GGUCACGUCUCAAUCAACUCUCUAGAGGGGGGGAAAACCCCUUUACCCUCACUUUCAACAGCUCGCAGUCAAG”, the binding signal came to 0.308 ± 0.399 log2 fold change.

Turning to “GGUCACGUCUCAAUCAACUCGCAAGAGGGGGGGAAAACCCCUUUACCCUCAAAUUCAACAGCUCGCAGUCAAG”, the binding signal stood at 0.308 ± 0.444 log2 fold change.

For “GGUCACGUCUCAAUCAACUCGCAAGAGGGGGGGAAAACCCCUUUACCCUCAAUUUCAACAGCUCGCAGUCAAG”, the binding signal amounted to 0.343 ± 0.444 log2 fold change.
